Assay [1] concerns the target T1, ETS1 (UniProt P14921).
T1 sequence: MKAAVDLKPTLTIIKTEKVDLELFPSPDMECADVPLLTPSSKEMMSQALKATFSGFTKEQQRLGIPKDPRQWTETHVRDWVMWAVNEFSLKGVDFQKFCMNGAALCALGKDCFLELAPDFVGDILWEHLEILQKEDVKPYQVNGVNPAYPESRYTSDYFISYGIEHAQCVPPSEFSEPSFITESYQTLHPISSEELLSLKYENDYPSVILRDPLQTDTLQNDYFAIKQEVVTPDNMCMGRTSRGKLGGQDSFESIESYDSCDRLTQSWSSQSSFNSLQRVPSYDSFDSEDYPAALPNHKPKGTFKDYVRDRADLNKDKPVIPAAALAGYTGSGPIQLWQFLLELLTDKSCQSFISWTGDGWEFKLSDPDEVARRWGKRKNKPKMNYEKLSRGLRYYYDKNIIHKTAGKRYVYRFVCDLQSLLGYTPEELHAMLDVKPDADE
The experiment in a line: ETS1 binding intensity (PBM fluorescence), ETS1 alone (arbitrary fluorescence units); higher = stronger binding. The conditions noted are these: ETS1 concentration 1 nM; RUNX1 concentration 0 nM.

The target in assay [2] is T1, ETS1. The experiment in a line: ETS1 binding intensity (PBM fluorescence) in presence of RUNX1, normalised to ETS1-only experiment (arbitrary fluorescence units); higher = stronger binding. The conditions noted are these: ETS1 concentration 1 nM; RUNX1 concentration 25 nM.
In assay [3] the target is RUNX1 (UniProt Q01196). In words: RUNX1 binding intensity (PBM fluorescence) in presence of ETS1, normalised to RUNX1-only experiment (arbitrary fluorescence units); higher = stronger binding. The conditions noted are these: RUNX1 concentration 2 nM; ETS1 concentration 25 nM. How it is done:
(§1)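 Cooperative gcPBM on 36-bp genomic probes with neighbouring ETS1 and RUNX1 sites. Recombinant human RUNX1 (2 nM) was incubated alone or with ETS1 (25 nM) and detected with anti-RUNX1 antibody plus Alexa488 secondary. Values are medians over 4 replicate spots; the RUNX1+ETS1 data were normalised to the RUNX1-only data. The probes sit in constant array flanks that are not printed.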

Assay [4] addresses RUNX1 (UniProt Q01196). In words: RUNX1 binding intensity (PBM fluorescence), RUNX1 alone (arbitrary fluorescence units); higher = stronger binding. The following applies: RUNX1 concentration 2 nM; ETS1 concentration 0 nM. On the procedure:
as §1
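For RUNX1 binding intensity (PBM fluorescence) in presence of ETS1, normalised to RUNX1-only experiment in this document: Full-length recombinant human ETS1 or RUNX1 bound to double-stranded 36-bp genomic probes on microarrays, detected by protein-specific primary antibody and Alexa488 secondary, spot fluorescence as median of four replicate spots.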
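For RUNX1 binding intensity (PBM fluorescence), RUNX1 alone in this document: Full-length recombinant human RUNX1 bound to double-stranded 36-bp genomic probes on a high-density microarray, scored as Alexa488 fluorescence per spot via anti-RUNX1 antibody, median of four replicate spots.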

Sequence of RUNX1 (Q01196 whole entry): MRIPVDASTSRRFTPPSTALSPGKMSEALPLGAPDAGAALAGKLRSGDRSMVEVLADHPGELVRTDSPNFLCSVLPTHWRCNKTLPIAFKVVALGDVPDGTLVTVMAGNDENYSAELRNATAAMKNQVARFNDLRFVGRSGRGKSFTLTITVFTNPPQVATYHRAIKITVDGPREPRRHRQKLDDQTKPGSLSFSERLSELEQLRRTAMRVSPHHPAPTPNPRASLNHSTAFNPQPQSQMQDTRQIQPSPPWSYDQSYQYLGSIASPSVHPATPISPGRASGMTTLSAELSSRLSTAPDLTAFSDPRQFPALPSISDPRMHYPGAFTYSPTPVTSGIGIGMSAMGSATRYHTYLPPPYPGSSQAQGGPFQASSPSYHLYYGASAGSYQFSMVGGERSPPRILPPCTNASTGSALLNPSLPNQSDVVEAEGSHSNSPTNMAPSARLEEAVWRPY

For the sequence GCAACTGAACAGGAAACTAAAAAACCACAACACTTA, the ETS1 binding intensity with ETS1 [1] was found to be 1400; with ETS1 [2] it was 15600. Besides, in the assay with RUNX1 [3], the RUNX1 binding intensity was found to be 7890.
Turning to CGAGCTCGGTGTTCCGCTTTTTGTGGGCCGGGTGGG, the values for the ETS1 binding intensity with ETS1 [1] and with ETS1 [2] were 467 and 478, respectively. The RUNX1 binding intensity with RUNX1 [3] turned out to be 903.
With CACGGAGCCACTTCCGGCGGCTGTGGGCGCAAAACC, the figures for the ETS1 binding intensity in the assay with ETS1 [1] and in the assay with ETS1 [2] were 3620 and 4210, respectively. Further, the RUNX1 binding intensity with RUNX1 [3] is 3120.
AACACCACTTCCTACTGTGAAACCACACTGTATTTG: the values for the ETS1 binding intensity in the assay with ETS1 [1] and in the assay with ETS1 [2] were 456 and 588, respectively. Further, in the assay with RUNX1 [3], the RUNX1 binding intensity turned out to be 2980.
The like results for TCCTCCATGCAGGAAAACCTCTGTGGTCTGGGAGCT were, in that order, 438, 1230 and 862.
The like results for CCTCCCACCTTGGCAGGAAGCGGTTTATCAGATTAA were, in that order, 4250, 7770 and 2280.
As to TTTCGAGAAAACCGGAAGTGCGTGGTCACGCCCCGC, the ETS1 binding intensity with ETS1 [1] came out at 29400; in the assay with ETS1 [2], 38100. Further, in the assay with RUNX1 [3], the RUNX1 binding intensity was 1670.
ACCATAAGGACCGGAAGCAGAGACCACACTGGTGCT: the ETS1 binding intensity with ETS1 [1] was 7910; in the assay with ETS1 [2] it was 12600. Besides, in the assay with RUNX1 [3], the RUNX1 binding intensity was found to be 1440.
For GGCACTTCCGGTCCTGACCTGAAGCGGTAACCGTCA, the ETS1 binding intensity was 8390 with ETS1 [1] and 8600 with ETS1 [2]. For the same sequence, the RUNX1 binding intensity with RUNX1 [3] worked out at 1820.
For the sequence GTGGAAAGGAAATGTGTCATCTGTGGTTTGGTTTTA, the ETS1 binding intensity is 645 in the assay with ETS1 [1] and 2110 with ETS1 [2]. In the assay with RUNX1 [3], the RUNX1 binding intensity came out at 1410.
The like results for GCCGCTGGGTAGGCGGAAGTAGCCGCAGGCATGGCA were, in that order, 5590, 7400 and 1000.
The like results for CAAGGTTCCTCCGCTTCCTGCCCGCAGGCCGAACCT were, in that order, 956, 1600 and 1830.
TTTGTCATATCAACAGGATGTGGTTCTCCCCTGGTT: the ETS1 binding intensity came out at 6920 in the assay with ETS1 [1] and 10700 with ETS1 [2]. Further, the RUNX1 binding intensity with RUNX1 [3] came to 1530.
Turning to CTGGTAGAAAAGGAAGCAGGTTGTGGTGAGCATTTA, the ETS1 binding intensity came to 837 in the assay with ETS1 [1] and 1720 in the assay with ETS1 [2]. Moreover, the RUNX1 binding intensity in the assay with RUNX1 [3] was found to be 932.
Turning to CCGGTCCGCTCGCCGGAAATGCGGGCTCTCCTGCCG, the results for the ETS1 binding intensity with ETS1 [1] and in the assay with ETS1 [2] were 8400 and 10400, respectively. Moreover, the RUNX1 binding intensity in the assay with RUNX1 [3] was determined as 1240.
For CTCCCACATCCGAAGCGGCGCAACCCACAACAGCCT, in that order: 445, 344 and 1620.
As to ATCAGTCAACTTCCCCCACTCCCTCCCACAAAGAAA, the ETS1 binding intensity with ETS1 [1] is 1010; with ETS1 [2], 979. Moreover, in the assay with RUNX1 [3], the RUNX1 binding intensity stood at 1300.
Consider CTCGTGGGTGCCGGAAGTGGAGGCGGTTGGTGGGGT, for which the ETS1 binding intensity with ETS1 [1] came to 15200; with ETS1 [2] it was 15900. In the assay with RUNX1 [3], the RUNX1 binding intensity was determined as 1410.
For TCTTGCCCGGGTCGGAAATGGTGGTCACGAGCGCTT, in that order: 1110, 1600 and 991.
For GTAGAGACAGGAAATTATGTTGGTTTTCTTGCAGAA, in that order: 3530, 3800 and 1310.
Regarding GGGCCCTTCCTGTGGCGCCTGCCGAGCTGTGGTTGG, the ETS1 binding intensity in the assay with ETS1 [1] worked out at 388; with ETS1 [2], 496. In the assay with RUNX1 [3], the RUNX1 binding intensity was determined as 1380.
For CTCTTCCGCTCAGTCATCCTCAGAGGTGGTAAGACT, in that order: 496, 387 and 2080.
With CAGAAACATCCCTCCTGCCGCCGCTTTGTGGTACCA, the figures for the ETS1 binding intensity with ETS1 [1] and with ETS1 [2] were 378 and 526, respectively. For the same sequence, the RUNX1 binding intensity with RUNX1 [3] stood at 925.
For GGGGACCGGAAAGGGAGGGGTGGGCCGCAGGCGCCG, in that order: 786, 680 and 1150.
The like results for CCGTGGAAGGAAACGCTGCCAACCGCAACAGAAATG were, in that order, 479, 2770 and 3550.
As for GTGCTAAGTGAGGAAGTGCAGTTTACCGCACGGTGG, the ETS1 binding intensity in the assay with ETS1 [1] was 839; with ETS1 [2], 2410. Moreover, in the assay with RUNX1 [3], the RUNX1 binding intensity stood at 935.
For TTTCCTCGGATTCCCGGATGTGGGTGAGTTCATTTG, in that order: 5690, 9630 and 2000.
For CCAACTTTTGAGGGATGTGGTTACGTTTTCTAGATC, in that order: 366, 1440 and 1620.
The like results for AGGAGTGTCACTTCCTCTTTCCTCACCACAGCCTCC were, in that order, 1100, 1440 and 1890.
Turning to GCCCCCATGCTTCCTGTTGTGGGAGATGAAGTGTGG, the ETS1 binding intensity in the assay with ETS1 [1] and in the assay with ETS1 [2] was 1710 throughout. Moreover, the RUNX1 binding intensity with RUNX1 [3] stood at 1650.
Regarding TTCAACAAGGTTTTCCTGTGGTTACCCCATGCTTTG, the values for the ETS1 binding intensity with ETS1 [1] and with ETS1 [2] were 364 and 451, respectively. For the same sequence, the RUNX1 binding intensity with RUNX1 [3] worked out at 1680.
On to CGTTTCCTGTCTGGGACTGCGCCCACGCGGTCACGT, for which the ETS1 binding intensity in the assay with ETS1 [1] was 725; with ETS1 [2], 922. For the same sequence, the RUNX1 binding intensity with RUNX1 [3] was 2450.
The like results for AATGATTACCTAACAGGAAAACCACATTGGTCATTT were, in that order, 1150, 3100 and 1130.
For CCCACAGGAAATCCCCTGGTCTGTGGCGCCTCTGAT, in that order: 881, 823 and 1110.
The like results for AAAGCAAACAGGAAGTGCTGTGGTAACAAGGCCCCA were, in that order, 6830, 14500 and 1820.
Regarding GAAGTCACTCAGGGAGGAAACCACAGGGCCGGTCCG, the figures for the ETS1 binding intensity with ETS1 [1] and with ETS1 [2] were 466 and 1270, respectively. Besides, in the assay with RUNX1 [3], the RUNX1 binding intensity came out at 863.
As for AGGACACAGACAGGAAACCCGCAGGCTTTGTTTTTT, the ETS1 binding intensity with ETS1 [1] amounted to 2580; in the assay with ETS1 [2] it was 5290. Besides, the RUNX1 binding intensity in the assay with RUNX1 [3] came out at 1470.
For AGGAAACCACAAGTTATTCCCTGCAAAGGTCTTGAT, the RUNX1 binding intensity in the assay with RUNX1 [4] is 3320; with RUNX1 [3] it was 6430.
With ATTTCGCTGAAAACAGGAAACCACGAAGCCCAGATG, the RUNX1 binding intensity with RUNX1 [4] was found to be 899; with RUNX1 [3], 1250.
GGACGCTTCCGGTGGAAGGGAGCTGTTGCGGGGCTT: the ETS1 binding intensity with ETS1 [1] was determined as 1410; with ETS1 [2] it was 1660. Moreover, the RUNX1 binding intensity with RUNX1 [3] came to 1950.
The like results for TGACTTCCGGTCCGTAGTGGGGCCTGCGGTGGGAGT were, in that order, 3690, 10700 and 3180.
Consider AGTCTCGTTTCCTGTGCGCTGTGGCCACCTGGCAGC, for which the RUNX1 binding intensity came to 716 with RUNX1 [4] and 1790 with RUNX1 [3].
On to AATATCCTGTATGTCATGCTTAAAAAGCCACAAAAC, for which the ETS1 binding intensity with ETS1 [1] amounted to 547; with ETS1 [2], 1070. The RUNX1 binding intensity with RUNX1 [3] came out at 2050.
For ATAGACCCAGCCCGTCCGGTAACCGCGCTCCTCGAT, the RUNX1 binding intensity in the assay with RUNX1 [4] amounted to 836; with RUNX1 [3], 913.
The like results for CCCATTTCCGAGAGTGGCAGGGCTGGGCGCGGTGGG were, in that order, 978 and 1420.

Source of the values: the supplement of paper PMC10681739.
